# The panel holds about 79,000 compounds, 15% with a hit somewhere; the sample as a whole holds those more often. Values without a mark were called inactive. Calls of active or inactive are those of the source. No stated cut-off is given here; in the data, active means growth inhibition above about 70%; inactive means the rest.
# Columns and labels:
# [1] = NCI Yeast Anticancer Drug Screen. Data for the rad52 strain (AID 147);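 further: 0% = growth of vehicle-treated control cultures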; details: S. cerevisiae rad52 mutant growth inhibition, stronger effect = higher value
# In short: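 Growth of repair-deficient yeast cells was compared between compound-treated and vehicle-treated cultures to give percent inhibition.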
# [2] = NCI Yeast Anticancer Drug Screen. Data for the wt1 strain (AID 149);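 further: 0% = growth of vehicle-treated wt1 cultures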; details: S. cerevisiae wt1 strain (SPY 50644) growth inhibition, stronger effect = higher value
# In short: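 Measured: growth of wt1 yeast under compound versus vehicle treatment, reported as inhibition.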
# [3] = NCI Yeast Anticancer Drug Screen. Data for the rad50EPP+ strain (AID 151);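 further: 0% = growth of vehicle-treated control cultures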; details: S. cerevisiae rad50 mutant strain, stronger effect = higher value
# In short: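 Measured: growth inhibition of rad50EPP+ yeast. Reference: vehicle-treated controls. Screen uses strains with defined genetic alterations in DNA damage repair or cell cycle control.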
# [4] = NCI Yeast Anticancer Drug Screen. Data for the mgt1 strain (AID 153); details: S. cerevisiae mgt1 mutant growth inhibition, stronger effect = higher value
# In short: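 Compounds were applied to mgt1 mutant yeast, and growth was then compared against vehicle-treated control cultures to give percent inhibition.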
# [5] = NCI Yeast Anticancer Drug Screen. Data for the rad50 strain (AID 155);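 further: 0% = growth of vehicle-only cultures of the same strain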; details: S. cerevisiae rad50 strain growth inhibition, stronger effect = higher value
# In short: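 Growth of the mutant yeast was measured after compound exposure and referenced to vehicle-treated cultures.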
# [6] = NCI Yeast Anticancer Drug Screen. Data for the mec2-1 strain (AID 157); details: S. cerevisiae mec2-1 strain, stronger effect = higher value
# In short: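 Compounds were applied to mec2-1 yeast cells. Their growth was then compared with that of vehicle-treated cultures to give growth inhibition.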
# [7] = NCI Yeast Anticancer Drug Screen. Data for the rad14 strain (AID 159);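 further: 0% = growth of vehicle-treated control cultures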; details: S. cerevisiae rad14 strain growth inhibition, stronger effect = higher value
# In short: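 Here, inhibition of yeast growth was measured after compound exposure, using a strain with a genetic defect in DNA damage repair and vehicle-treated cultures as the reference.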
# [8] = NCI Yeast Anticancer Drug Screen. Data for the sgs1 mgt1 strain (AID 161);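 further: 0% = growth of cultures given vehicle only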; details: S. cerevisiae sgs1 mgt1 strain, stronger effect = higher value
# In short: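 Growth of a repair-deficient yeast mutant was monitored after compound treatment and expressed as inhibition relative to vehicle-treated cultures.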
# [9] = NCI Yeast Anticancer Drug Screen. Data for the CLN2oe strain (AID 163);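 further: 0% = growth of vehicle-only control cultures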; details: S. cerevisiae CLN2oe strain, stronger effect = higher value
# In short: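 Cells of an engineered yeast line with disturbed cell-cycle regulation are treated with compound. Inhibition of growth is then calculated relative to the vehicle-treated reference.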
# [10] = NCI Yeast Anticancer Drug Screen. Data for the cln2 rad14 strain (AID 165);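 further: 0% = growth equal to vehicle treated cultures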; details: S. cerevisiae cln2 rad14 strain, stronger effect = higher value
# In short: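 Strain: cln2 rad14 yeast, altered in cell cycle control and DNA damage repair. Read-out: growth inhibition vs vehicle.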
# [11] = NCI Yeast Anticancer Drug Screen. Data for the bub3 strain (AID 167); details: S. cerevisiae bub3 mutant strain, stronger effect = higher value
# In short: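 Whole-cell yeast assay. The mutant strain was incubated with compounds, and growth inhibition was determined by comparison with vehicle-treated cells.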
# [12] = NCI Yeast Anticancer Drug Screen. Data for the wt2 strain (AID 169);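 further: 0% = growth of vehicle-treated yeast cultures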; details: S. cerevisiae wt2 strain growth inhibition, stronger effect = higher value
# In short: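 Growth of compound-treated yeast is measured and expressed as inhibition relative to vehicle-only controls.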
# [13] = NCI Yeast Anticancer Drug Screen. Data for the mlh1 strain (AID 171);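 further: 0% = growth of vehicle-treated control cultures of the same strain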; details: S. cerevisiae mlh1 strain growth inhibition, stronger effect = higher value
# In short: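 Test agents were incubated with yeast bearing a defined DNA damage repair or cell cycle control alteration; values are growth inhibition normalised to vehicle-treated cultures.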
# [14] = NCI Yeast Anticancer Drug Screen. Data for the sgs1 strain (AID 173);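 further: 0% = growth of vehicle-only control cultures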; details: S. cerevisiae sgs1 mutant, stronger effect = higher value
# In short: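 Strain with an altered DNA repair or cell cycle pathway exposed to compound. Growth then measured. Value = inhibition versus vehicle control.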
# [15] = NCI Yeast Anticancer Drug Screen. Data for the mlh1 rad18 strain (AID 175); details: S. cerevisiae mlh1 rad18 strain growth inhibition, stronger effect = higher value
# In short: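 A repair-deficient yeast strain is exposed to test compound, and growth is scored relative to vehicle-treated controls.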
# [16] = NCI Yeast Anticancer Drug Screen. Data for the rad18 strain (AID 177); details: S. cerevisiae rad18 mutant growth inhibition, stronger effect = higher value
# In short: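 DNA-repair-defective yeast; compound treatment; growth inhibition scored against vehicle.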
# [17] = at 5.0 µM (retest, dose inferred, filed as 0.5)
# [18] = at 50.0 µM (retest, dose inferred, filed as 5.0)
smiles,measurement,setting,value
CC(C)OC(=O)c1ccc(CCc2cc(O)c(Br)cc2O)cc1,growth inhibition,[1]; at 1.2 µM,37%
same,growth inhibition,[1]; at 3.7 µM,50%
same,growth inhibition,[1]; at 11.0 µM,56%
same,growth inhibition,[1]; at 33.0 µM,53%
same,growth inhibition,[1]; at 100.0 µM,79% (active)
same,growth inhibition,[2]; at 1.2 µM,26%
same,growth inhibition,[2]; at 3.7 µM,33%
same,growth inhibition,[2]; at 11.0 µM,45%
same,growth inhibition,[2]; at 33.0 µM,27%
same,growth inhibition,[2]; at 100.0 µM,98% (active)
same,growth inhibition,[3]; at 1.2 µM,66%
same,growth inhibition,[3]; at 3.7 µM,80% (active)
same,growth inhibition,[3]; at 11.0 µM,94% (active)
same,growth inhibition,[3]; at 33.0 µM,97% (active)
same,growth inhibition,[3]; at 100.0 µM,94% (active)
same,growth inhibition,[4]; at 1.2 µM,55%
same,growth inhibition,[4]; at 3.7 µM,70% (active)
same,growth inhibition,[4]; at 11.0 µM,71% (active)
same,growth inhibition,[4]; at 33.0 µM,72% (active)
same,growth inhibition,[4]; at 100.0 µM,94% (active)
same,growth inhibition,[5]; at 1.2 µM,34%
same,growth inhibition,[5]; at 3.7 µM,49%
same,growth inhibition,[5]; [17],27%
same,growth inhibition,[5]; at 11.0 µM,66%
same,growth inhibition,[5]; at 33.0 µM,98% (active)
same,growth inhibition,[5]; [18],99% (active)
same,growth inhibition,[5]; at 50.0 µM,86.2% (active)
same,growth inhibition,[5]; at 100.0 µM,97% (active)
same,growth inhibition,[6]; at 1.2 µM,6%
same,growth inhibition,[6]; at 3.7 µM,20%
same,growth inhibition,[6]; [17],42%
same,growth inhibition,[6]; at 11.0 µM,30%
same,growth inhibition,[6]; at 33.0 µM,32%
same,growth inhibition,[6]; [18],99% (active)
same,growth inhibition,[6]; at 50.0 µM,91.2% (active)
same,growth inhibition,[6]; at 100.0 µM,87% (active)
same,growth inhibition,[7]; at 1.2 µM,43%
same,growth inhibition,[7]; at 3.7 µM,53%
same,growth inhibition,[7]; at 11.0 µM,75% (active)
same,growth inhibition,[7]; at 33.0 µM,96% (active)
same,growth inhibition,[7]; at 100.0 µM,92% (active)
same,growth inhibition,[8]; [17],31%
same,growth inhibition,[8]; [18],98% (active)
same,growth inhibition,[8]; at 50.0 µM,88.5% (active)
same,growth inhibition,[9]; at 1.2 µM,-5%
same,growth inhibition,[9]; at 3.7 µM,19%
same,growth inhibition,[9]; at 11.0 µM,53%
same,growth inhibition,[9]; at 33.0 µM,92% (active)
same,growth inhibition,[9]; at 100.0 µM,95% (active)
same,growth inhibition,[10]; [17],1%
same,growth inhibition,[10]; [18],96% (active)
same,growth inhibition,[10]; at 50.0 µM,91.8% (active)
same,growth inhibition,[11]; at 1.2 µM,22%
same,growth inhibition,[11]; at 3.7 µM,22%
same,growth inhibition,[11]; [17],4%
same,growth inhibition,[11]; at 11.0 µM,52%
same,growth inhibition,[11]; at 33.0 µM,98% (active)
same,growth inhibition,[11]; [18],91% (active)
same,growth inhibition,[11]; at 50.0 µM,88.9% (active)
same,growth inhibition,[11]; at 100.0 µM,92% (active)
same,growth inhibition,[12]; at 1.2 µM,18%
same,growth inhibition,[12]; at 3.7 µM,39%
same,growth inhibition,[12]; at 11.0 µM,95% (active)
same,growth inhibition,[12]; at 33.0 µM,98% (active)
same,growth inhibition,[12]; at 100.0 µM,95% (active)
same,growth inhibition,[13]; at 1.2 µM,55%
same,growth inhibition,[13]; at 3.7 µM,70% (active)
same,growth inhibition,[13]; at 11.0 µM,71% (active)
same,growth inhibition,[13]; at 33.0 µM,72% (active)
same,growth inhibition,[13]; at 100.0 µM,94% (active)
same,growth inhibition,[14]; at 1.2 µM,47%
same,growth inhibition,[14]; at 3.7 µM,60%
same,growth inhibition,[14]; at 11.0 µM,58%
same,growth inhibition,[14]; at 33.0 µM,61%
same,growth inhibition,[14]; at 100.0 µM,95% (active)
same,growth inhibition,[15]; [17],45%
same,growth inhibition,[15]; [18],99% (active)
same,growth inhibition,[15]; at 50.0 µM,85.2% (active)
same,growth inhibition,[16]; at 1.2 µM,20%
same,growth inhibition,[16]; at 3.7 µM,24%
same,growth inhibition,[16]; at 11.0 µM,59%
same,growth inhibition,[16]; at 33.0 µM,96% (active)
same,growth inhibition,[16]; at 100.0 µM,93% (active)
